Compound activity from PubChem BioAssay.
The list is not random: actives were taken first. Their share in the collection is about 3.6%.
Peg3 prom inh: Peg3 promoter-driven luciferase inhibitors, primary screen, cell-based, HeLa, luciferase luminescence; HeLa PEG-Prom luciferase reporter, overnight; inhibition, % at 20 µM; 360,000 tested, 1.7% active;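 active = inhibition of at least 50% at 20 µM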
HSP90 refold inh: HSP90 inhibitors, primary screen, cell lysate, luminescence; Heat shock protein HSP 90 (rabbit reticulocyte lysate; luciferase refolding); Rabbit reticulocyte lysate, luciferase refolding luminescence, 3 h; inhibition, % at 5.6 µM; 290,000 tested, 0.91% active; AID 1789, 2009;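 active = inhibition above the screen-wide mean plus 3 SD, computed separately per campaign, cut at about 16% in these data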;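 also: 0% = DMSO wells and 100% = 60 µM geldanamycin wells; inhibitors lower the luminescence because luciferase stays unfolded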
Mdm2-MdmX inh: inhibitors of human Mdm2-MdmX association, primary screen, cell-based, luminescence, split luciferase, SaOS-2, uHTS; Protein Mdm4 (Homo sapiens) + E3 ubiquitin-protein ligase Mdm2 (Homo sapiens), …; SaOS-2 split-luciferase Mdm2/MdmX complementation; inhibition, % at 8 µM; 330,000 tested, 3% active; AID 485346, 2010;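 active = inhibition of at least 50% at 8 µM in the primary screen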
Target sequence (O15151 whole entry, looked up): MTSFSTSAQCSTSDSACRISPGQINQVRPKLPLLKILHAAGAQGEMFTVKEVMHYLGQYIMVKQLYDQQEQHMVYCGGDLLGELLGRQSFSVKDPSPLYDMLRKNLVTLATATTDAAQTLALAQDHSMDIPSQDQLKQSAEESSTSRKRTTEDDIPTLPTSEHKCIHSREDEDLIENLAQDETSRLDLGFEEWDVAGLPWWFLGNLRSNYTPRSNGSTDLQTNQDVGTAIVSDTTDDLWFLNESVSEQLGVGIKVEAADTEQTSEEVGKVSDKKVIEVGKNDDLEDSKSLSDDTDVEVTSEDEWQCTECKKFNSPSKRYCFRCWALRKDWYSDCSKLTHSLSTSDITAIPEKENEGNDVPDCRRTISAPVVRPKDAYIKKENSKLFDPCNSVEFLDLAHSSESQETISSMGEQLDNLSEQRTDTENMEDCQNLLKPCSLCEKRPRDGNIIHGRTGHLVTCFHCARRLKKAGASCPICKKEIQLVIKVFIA
Target sequence (Q00987 whole entry, looked up): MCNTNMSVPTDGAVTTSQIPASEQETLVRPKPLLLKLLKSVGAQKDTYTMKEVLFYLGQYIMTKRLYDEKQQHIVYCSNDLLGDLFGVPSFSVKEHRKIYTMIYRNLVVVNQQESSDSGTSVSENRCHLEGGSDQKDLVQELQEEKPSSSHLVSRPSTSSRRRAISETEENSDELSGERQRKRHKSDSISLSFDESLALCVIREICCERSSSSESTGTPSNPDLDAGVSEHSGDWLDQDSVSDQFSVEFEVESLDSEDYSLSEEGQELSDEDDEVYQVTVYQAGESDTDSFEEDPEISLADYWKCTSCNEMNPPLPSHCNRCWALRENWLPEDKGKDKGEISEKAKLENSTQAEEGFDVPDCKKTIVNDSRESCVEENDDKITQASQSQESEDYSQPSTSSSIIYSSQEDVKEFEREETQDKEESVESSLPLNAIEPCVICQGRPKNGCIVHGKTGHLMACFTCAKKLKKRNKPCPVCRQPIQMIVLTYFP
KKLEB tox: cytotoxicity in KKLEB CF airway cells, primary screen, cytotoxicity control for CF NF-kB inhibitor project, cell-based, uHTS, fluorescence assay plates; KKLEB CF airway cells viability, ATPlite luminescence, overnight; active compounds read low; cells stimulated with P. aeruginosa culture filtrate; activity change (cytotoxicity), % at 5 µM; 360,000 tested, 0.36% active;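 active = corrected activity change at or below -50% at 5 µM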
CF NFkB inh: inhibitors of PAF-induced NF-kB signaling, primary screen, cell-based, GFP fluorescence, uHTS; KKLEB NF-kB-GFP reporter, GFP fluorescence overnight; inhibition, % at 5 µM; 360,000 tested, 0.86% active;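 active = at least 50% inhibition at 5 µM, scaled per plate between neutral and stimulator controls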;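 also: PAF is a Pseudomonas aeruginosa culture filtrate used as stimulus; plate controls were PAF-stimulated DMSO wells for no effect and unstimulated DMSO wells for full effect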
LGR2 inh: inhibitors of bursicon-induced LGR2 CRE-luciferase signal, primary screen, cell-based, HEK293, CRE-luciferase reporter, bursicon stimulation; Drosophila bursicon receptor LGR2 (rickets); bursicon-stimulated, 4 h; inhibition, % at 9.99 µM; 380,000 tested, 0.35% active;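 active = drop in luminescence signal, shown as inhibition above about 50% in the replicate tests, limit read from the data, passing the limit was not always enough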;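 also: agonist challenge used bursicon conditioned medium at about half maximal strength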
CF NFkB conf: inhibitors of PAF-induced NF-kB signaling, retest, confirmation, cell-based, GFP fluorescence, single concentration; 1,300 tested, 64% active; shares compounds with CF NFkB inh; AID 602472, 2012; KKLEB CF airway cells, overnight; inhibition, % at 5 µM; in the data active = inhibition above about 40%;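 also: stimulus PAF is a Pseudomonas aeruginosa filtrate and not platelet activating factor; plate controls were DMSO wells with stimulus for no effect and unstimulated DMSO wells for full effect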
* hit, by the source's call; / = no result shown.

SMILES	Peg3 prom inh	HSP90 refold inh	Mdm2-MdmX inh	KKLEB tox	CF NFkB inh	LGR2 inh	CF NFkB conf
O=C(C[C@@H]1C=C[C@@H](NC(=O)Nc2ccc3c(c2)OCO3)[C@H](CO)O1)NCc1ccccc1	/	/	/	/	/	12.1	/
COc1cccc(/C=C2\CCC(C3CCCC3)C2=O)c1 (stereo unspecified)	-184.6	-2.8	15.2	1.2	0.9	-45.0	/
CN1C2C=CC(=O)C1C1C(=O)N(c3ccccc3)C(=O)C12 (stereo unspecified)	38.3	/	/	-6.5	61.5*	12.4	34.8
CC1CCc2c(sc3ncnc(N4CCOCC4)c23)C1 (stereo unspecified)	17.2	1.3	40.2	-29.5	66.2*	/	62.8*
CCN1CCN(c2ccc(S(=O)(=O)N3CCCCC3)cc2NC(=O)Cc2ccccc2)CC1	15.9	/	10.8	-48.2	56.9*	-9.3	17.5
COC(=O)c1sccc1NC(=O)c1c(-c2ccccc2)noc1C	5.7	-0.1	14.2	-2.4	8.0	-18.4	/
c1cc(-c2nnc3sc(C4CCCCC4)nn23)ccn1	6.3	-0.8	25.6	-16.1	50.6*	/	63.6*
COc1ccc(S(=O)(=O)Nc2ccc3c(c2)C(=O)N([C@H](C)CO)C[C@@H](C)[C@H](CN(C)C(=O)Nc2ccc(C(F)(F)F)cc2)O3)cc1	/	/	/	/	/	2.1	/
COc1ccc2c3c([nH]c2c1)[C@H](CO)N(C(=O)c1ccccn1)CC31CCN(C(=O)C2CC2)CC1	/	/	/	/	/	5.4	/
CC1C(c2ccccc2)OCCN1C(=S)Nc1ccc(S(=O)(=O)N2CCCCC2)cc1 (stereo unspecified)	19.6	/	/	-0.9	57.5*	14.4	60.2*
COc1cc2c(c(OC)c1OC)-c1ccc(NCc3ccccc3)c(=O)cc1C(NC(C)=O)CC2 (stereo unspecified)	1.3	/	/	-37.0	63.6*	-10.1	86.6*
CNC(=O)c1c(NC(=O)c2ccc(S(=O)(=O)N3CCCC3)cc2)sc2c1CCN(C(C)C)C2	/	3.2	5.0	/	/	-3.7	/
C/C=C/c1ccc([C@H]2[C@H]3CN(C(=O)Nc4cccc(OC)c4)CC(=O)N3[C@H]2CO)cc1	/	/	/	/	/	11.2	/
C[C@@H]1CN([C@@H](C)CO)C(=O)c2cccc(NS(C)(=O)=O)c2O[C@@H]1CN(C)Cc1ccc2c(c1)OCO2	/	/	/	/	/	-11.5	/
COc1ccc(CNc2nn3c(-c4cccc(C(=O)N(C)C)c4)cnc3s2)cc1	56.1*	/	/	2.3	84.0*	-2.5	90.7*
Fc1ccc(Nc2ccnc(Nc3ccc(F)cc3)n2)cc1	-195.2	-2.0	-67.0	-16.9	57.6*	-53.3	56.1*
CCOC(=O)c1ccc(-n2[nH]c(-c3ccccc3)cc2=O)cc1	-22.4	7.2	31.7	-48.2	64.3*	/	75.9*
CC1(C)O[C@@H]2C[C@H]3[C@@H]4C[C@H](F)C5=CC(=O)CC[C@]5(C)[C@H]4[C@@H](O)C[C@]3(C)[C@]2(C(=O)CO)O1	-8.1	-1.3	-34.4	-14.5	73.8*	6.0	16.6
CCOCC(=O)NC1CCc2cc(OC(=O)COCC)c(OC)c(OC)c2-c2ccc(SC)c(=O)cc21 (stereo unspecified)	-15.6	/	/	-28.3	52.0*	14.2	83.5*
Cc1ccc(CN2CCC(CO)(CC3CCCCO3)CC2)o1 (stereo unspecified)	9.5	-2.9	-5.2	13.0	5.4	13.2	/
CCc1cccc(NC(=O)C2CCN(c3ncnc4sc(C)c(C)c34)CC2)c1	6.3	/	17.4	-4.7	26.1	9.9	/
COc1cc2oc(=O)cc(-c3ccc(-c4ccc(N(C)C)cc4)cc3)c2c(OC)c1OC	-59.3	/	35.3	-27.8	52.1*	4.2	66.3*
O=C(C[C@@H]1C[C@@H]2c3cc(NC(=O)CC4CC4)ccc3O[C@@H]2[C@@H](CO)O1)NCC1CC1	/	/	/	/	/	5.5	/
Cc1cccc(C(=O)N2[C@@H](C(C)C)COc3cc(Br)ccc3S2(=O)=O)c1	57.1*	/	/	8.5	60.8*	13.8	58.8*
CNC(=O)C[C@@H]1CC[C@H]2[C@@H](COc3ccc(NC(=O)c4cscn4)cc3C(=O)N2C)O1	/	/	/	/	/	-0.6	/
SMILES	Peg3 prom inh	HSP90 refold inh	Mdm2-MdmX inh	KKLEB tox	CF NFkB inh	LGR2 inh	CF NFkB conf
C[C@@H]1CN([C@@H](C)CO)C(=O)c2cccc(NC(=O)Nc3ccc(F)cc3)c2O[C@H]1CN(C)CC1CC1	/	/	/	/	/	-7.6	/
CC(=O)Oc1ccc(OC(C)=O)c(SCCCCCCl)c1	14.2	1.4	/	-9.8	57.7*	18.3	10.0
CCCCOC(=O)Nc1ccc(S(=O)(=O)Nc2nc(C)cc(C)n2)cc1	9.1	1.6	-12.7	1.9	53.3*	-3.6	39.0
CC(=O)Oc1ccc(N(C(C)=O)S(=O)(=O)c2ccccc2)c2ccccc12	6.2	/	/	0.3	68.9*	13.0	10.4
CO[C@@H]1CN(C)C(=O)c2cc(NS(C)(=O)=O)ccc2OC[C@H](C)N(C(=O)C2CCC2)C[C@@H]1C	/	/	/	/	/	1.2	/
CC(NC(=O)CSc1cccc(C(F)(F)F)c1)c1ccccc1 (stereo unspecified)	15.4	0.8	-36.8	7.5	-7.8	1.4	/
COCCSc1nnc(NC(=O)c2ccc([N+](=O)[O-])cc2)s1	-25.4	-2.1	-19.3	4.5	4.5	-5.8	/
CN(C)CCCNC(=O)C[C@@H]1CC[C@H]2[C@H](COc3ccc(NC(=O)c4ccc5c(c4)OCO5)cc3C(=O)N2C)O1	/	/	/	/	/	7.9	/
O=C(Nc1ccccc1)c1cc2ccccc2c(=O)s1	-270.4	-7.9	-9.0	-9.1	61.9*	-36.2	68.4*
ON=C1c2ccccc2-c2cc(Br)ccc21	-39.3	/	/	-5.8	77.8*	/	73.0*
CC(C)NC(=O)N(C)C[C@@H]1Oc2cc(C#C[C@@H](C)O)ccc2S(=O)(=O)N([C@H](C)CO)C[C@@H]1C	/	/	/	/	/	-2.4	/
C[C@@H](NC(=O)C[C@H]1C[C@@H]2c3cc(NC(=O)C4CCC4)ccc3O[C@@H]2[C@H](CO)O1)c1ccccc1	/	/	/	/	/	-9.5	/
Cn1ncc(Cl)c1C(=O)Nc1cccc(Cl)c1	-6.8	4.4	26.3	-4.9	-0.4	/	/
COc1cccc(-c2ccc3ncnc(NCc4cccc(C)c4)c3c2)c1	18.5	/	35.3	-7.9	69.0*	13.7	62.2*
Cc1ccc(NC(=S)NC(=O)c2ccccc2)cc1NC(=S)NC(=O)c1ccccc1	-52.5	2.5	/	-26.8	64.4*	-47.0	26.8
COc1ccc(/C=N\NC(=O)c2ccccc2OC)cc1COc1ccccc1C	23.7	6.1	2.6	9.8	-43.7	9.4	/
COc1ccc(OC)c(-c2cc(C(=O)Nc3ccccc3C(N)=O)c3ccccc3n2)c1	54.1*	/	43.4	-19.2	79.6*	/	23.6
